Measurements reported in PubChem BioAssay AID1508600 (Functional Genomics Laboratory (NCATS/FGL), 2020).
Hit rate of the full screen: of about 53,000 sequences, about 3,700 (7%) were called active. Many of the other results were omitted from the sample, so actives are more common in it than they were. Unmarked numbers belong to inactive results.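 Rule for the calls: active = gene knockdowns whose robust z-score for IL-1 alpha signal is at least 2 or at most -2, so actives lie on both sides; inactive = the rest.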

Experiment: Components of the Cytosolic LPS Sensing Pathway: Gene Identification via Genome-wide siRNA Screen;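 note: robust z of the log signal after scaling to non-targeting control siRNA wells of the plate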
Conditions: RAW264.7 macrophages, IL-1a HTRF, actives lie on both sides, screened at 100 nM (by protocol), cells primed 5 h with Pam3CSK4 first
Summary of the method: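 Three distinct siRNAs per gene were tested singly at 100 nM in RAW264.7 macrophages. Following Pam3CSK4 priming and 24 hour LipidA transfection, IL-1a secretion was read by HTRF.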
For GGCAUGUGGUUGAAGGCCUTT against Fank1, the z-score was -0.337. Work on CGGGCUACCAUUAUGGUGATT against Atp6ap2 yielded a z-score of 0.382. Sequence “GCCUUGUCUAUAGGACUGUTT against Grm6” has a z-score of -0.00801. In the case of GGUGGCCAUUCUUCUGUUCTT against Dynll1, the z-score is reported as 2.19 (active). With GGUACAAUGUUCAUACCAATT against Rab9b the z-score was 0.528. CAGCAUGAUGAUGGAGACCTT against Sox1 showed a z-score of 0.708. GCUCAACAGGCUCAACUACTT against Cndp2 showed a z-score of 0.492. For GCUUCAGACGUAAUUUACUTT against Morc1, the z-score was 0.751. GGAAGAAACUGAGAAACUGTT against Fam205c showed a z-score of 0.48. GCAACGUGUCUUUUCAAACTT against P2ry10b showed a z-score of -0.223. GCAACACACCAUAUCAGGATT against Tas2r135 gave a z-score of -0.322. GGAAACCUGAUACUAACAATT against Afmid gave a z-score of -1.88. Sequence CCAUGGGCCUACCAAACAGTT against Celf2 has a z-score of -1.86. In the case of GGAGAAAGUCAAGACCCUCTT against Jund, the z-score is reported as 0.473. Work on CGACGCAUUGAGGCAAUCUTT against Camsap3 yielded a z-score of -0.483. For GGCAAUGAGUCUGACCUCUTT against Capg, the z-score was -1.39. GGUUCUGGAAGAAGAAAAGTT against Irgq showed a z-score of 1.31. For GGACCAAGGCUUUAUGAACTT against Crygn, the z-score was 0.404. With GGGAGAAUCUAACUAAGCCTT against Sirt7 the z-score was 0.383. Work on GGACCAAGGAGCAUUGAAATT against Fkbp7 yielded a z-score of 1.06. GGACAUCCAUUCAUGCUUUTT against Serpinb1b gave a z-score of -0.529. Work on CCUAUAACUCCAAGGAUACTT against Lexm yielded a z-score of 0.628. For GGGCCAGACUCCAUACUAUTT against Arid1a, the z-score was 3.71 (active). Sequence GUCACUGUGAUGGGAAAUUTT against Olfr895 has a z-score of -0.847. Sequence GGAGCUUAGACAAAAAGCCTT against Spty2d1 has a z-score of -1.04. For CGGCCUUCUCUACAAAUCATT against Rbfa, the z-score was 0.816. CGACAGUUACUUGCCCAGATT against Rasgrp3 gave a z-score of -1.36. Sequence GUACCUGAACUCAACUGAGTT against Ffar2 has a z-score of -0.0572. With CCUUGUUGUGACAAGCUUUTT against Rchy1 the z-score was -0.362. In the case of CCACGGGAGACAAGAUUCUTT against Hmbs, the z-score is reported as 3.18 (active). In the case of GGGCCAAGAGCUUCUUUGATT against Ahr, the z-score is reported as -1.46. In the case of GGAAGAAAGUGAGCCUUGUTT against Senp6, the z-score is reported as -2.14 (active). In the case of GGAGAGUGAUGAACAGAUGTT against Pctp, the z-score is reported as 2.21 (active). With GGCAAAAUGAUCUGCUUUCTT against Trim69 the z-score was -0.125. In the case of GGAAGGAAUUGGUUACCUATT against Cep72, the z-score is reported as -0.2. With GGAAAAAAGAUGAAUUGCCTT against Cbx8 the z-score was 1.63. Sequence GGAUGAGGAGGAAAAGCUGTT against Nop2 has a z-score of -1.86. With GGCCUACUUCCUACUCAAATT against Tbx10 the z-score was -1.85. GGUUCUUCGAAGCAAUAGCTT against Sphkap showed a z-score of -0.973. Sequence GGCACUUUCCCUAUAUUGUTT against Col26a1 has a z-score of -1.57. In the case of GCCCGAAAAAGAGAACUGATT against Wbp11, the z-score is reported as 0.056. For GCUGUGCCCUAAAGACUGGTT against Clec2m, the z-score was 2.27 (active). Sequence GGGAAAUCCGAUAUUCCCUTT against Lats2 has a z-score of 1.1. Sequence GUAUUGGAUACGAAGCAGATT against Defb2 has a z-score of -0.154. GCUACCUAUGCCAAUAUCATT against Efemp1 gave a z-score of -0.787. CCAGAUUAUCCGUUUAAACTT against Ube2e2 gave a z-score of 0.242. For GAUCUAUCACCGGUACUGCTT against Gys1, the z-score was 0.154. GGUCUACUUUUACGUCUCCTT against Nfatc4 showed a z-score of -0.339. For GGAGGUAGAAAUAAAUACUTT against Sva, the z-score was 2.01 (active). In the case of GGCCCUCACAAUGAAUAUGTT against Efs, the z-score is reported as -0.115. Sequence GGAGAAAGCAGAAAUUGAATT against Mfap1a has a z-score of -1.31. With “CGUGUCAGAACUCGAUCUUTT against Tbcel” the z-score was -0.549. For GGAGGGAGUAUCCAUGUCATT against Nr2c2, the z-score was 0.209. With GCCACGAACAUGAUGUACATT against Slco3a1 the z-score was 0.229. Sequence GCUGCUCUGCUAUAAGUAUTT against Kptn has a z-score of -0.269. With GGCUUAAGUGUGCAGCUACTT against B3gnt4 the z-score was -0.479. For GGGUCACUUGGAUUGUGGATT against Tmx2, the z-score was -0.0195. With CCUGUGGAUCCAUUUGUUCTT against Tex15 the z-score was -2.25 (active). For CCCUGACCUUCAGAUUGUGTT against Olfr788, the z-score was 0.14. Sequence GUAAUUCACAGCCUCUCCGTT against Pitx3 has a z-score of 1.03. Sequence GUUACAGUAUUCUAUGGGATT against Olfr1080 has a z-score of 0.508. For GGAAAGAUCUACGAGAUCUTT against Unc5a, the z-score was 1.04. Sequence GUAGUAACCAGAUCUUAUATT against Vmn1r29 has a z-score of 0.496. In the case of GGUCUUCCUUGAACAUCAGTT against Fev, the z-score is reported as -2.05 (active). With GGUAUUAUCUGCAUGGGCATT against Mkrn3 the z-score was 0.273. For GGUGACUUGCUUUAGAAAATT against Tnfaip8l1, the z-score was 0.184. With “GGAAGCAGAAGCUAAAGUGTT against Ubap1” the z-score was 2.11 (active). With GCUGGUCUUUCAAGUCAAGTT against Stat5b the z-score was 2.62 (active). In the case of GGCAAGUGCCCAAGUUUGUTT against Ifi35, the z-score is reported as 1.08. For “CCCUGUGACUCCAAAAUGATT against Dbh”, the z-score was -1.01. For GGACGACAUGAUUUUCGAGTT against Atp1b1, the z-score was -0.399. With GCUAAGUUCCAAGGCGACCTT against Serpinh1 the z-score was 2.77 (active). Sequence CGCAGAACCCUGGUUUCUATT against Trappc11 has a z-score of -0.232. In the case of GGAUGCUUUAACUUCAAACTT against Crebrf, the z-score is reported as 2.56 (active). In the case of GCGGUUAUCUGCAUAUAGATT against Ahctf1, the z-score is reported as -2.47 (active). In the case of GGAUUAAAGAAAGACAUUGTT against Yme1l1, the z-score is reported as -2.04 (active). Sequence GUACAUUUGCUGGAGCCUCTT against Hps6 has a z-score of 0.395. With GGAUGUUCCAUUUCUAAGCTT against Zfp30 the z-score was -3.76 (active). With GGAUGUUUGCUCUUGAGCGTT against Isoc1 the z-score was -2.17 (active). For GCUGAUUGAGCAUCCGAUGTT against Ggt1, the z-score was 2.78 (active). For CCAAGUUUUCAAAACAAACTT against Aqp3, the z-score was -0.0587. In the case of GCCAGAUCAUUGUAUCAAUTT against Tmx3, the z-score is reported as 1.27. For CCCAGGUAGUAUACAAGGUTT against Pcdh1, the z-score was 2.42 (active). CGCAGAGAAGGACUAUCUUTT against Ush1c gave a z-score of -1.58. CCAACAAAUUCUGGUGGGATT against Ccdc84 gave a z-score of 0.578. Work on CCAGGAUUACAUCCGGACATT against Srbd1 yielded a z-score of -0.379. In the case of GGUGGUAUUGUUGGCUUUATT against Olfr1297, the z-score is reported as 0.293. CCCUUGAAGAUGAAACCAGTT against Smarca5 gave a z-score of -0.277. Sequence GGUUUGUAAAGGUUAUGACTT against Nell2 has a z-score of 0.0203. With AGAGCAAAAACUCGAGCACTT against Sox15 the z-score was -0.253. In the case of GCAUGGAGAGAACCUGAAATT against Trim69, the z-score is reported as -0.801. Work on CCAAUCGAUACAUCAUUUUTT against Gmcl1 yielded a z-score of 1.1. Sequence GGAUAUUGCCAGUAAUUAATT against Kif21a has a z-score of 0.212. CCUCAAAUGGCCACACACUTT against Kcnj11 gave a z-score of -1.27. With GGGAAUACGGAACCUUCUUTT against Olfr683 the z-score was 2.04 (active). Sequence CCCGGAGUGGUCAGAAGUATT against Mapkapk2 has a z-score of -0.376. GGAAAGAUUUCGAACAAUCTT against Rab1a showed a z-score of 1.66. GCACCUGGAGUACAUAAAATT against Sh2d1a showed a z-score of -0.854. In the case of GGUGACUAGGAAGAACACGTT against Tmem9b, the z-score is reported as 1.99. In the case of UACUCGUGGUGUUUGCAAGTT against Olfr1154, the z-score is reported as 0.873. In the case of GCCGCACGUUUUUGAGUUGTT against Islr2, the z-score is reported as -0.554. GCUCCGGAAAUUGGCAUCATT against Ppp1r10 gave a z-score of -1.5. Sequence GGUUAAACUACAACAGUUGTT against Tmco5 has a z-score of 1.04. With GGUAUUCUGGCAAGACCACTT against Aatf the z-score was 1.31. GGCCAGAUGACCUUGUCAUTT against Sult1e1 gave a z-score of -1.23. Sequence GGAUGCUGAAGUGAAGGACTT against Myt1 has a z-score of -0.157. For GGAAGCAAACUUAAAGUGUTT against Ewsr1, the z-score was 2.17 (active). GGCCUCAAGAAUGUAACAGTT against Psmf1 showed a z-score of -1.07.
